Data: article PMC12136788
Substitutions are numbered along the chain they refer to. Whole data set: some 5,800 sequences, median “enrichment r” near 0.54, cut for the highest 2% near 16. This excerpt belongs to a sample that is enriched for the highest values.

B1: chr10:24583932:24584033:-|3pUTR|ENSG00000107863|unk|total|mutant (ssRNA)
RNA: GGGAGUUCUACAGUCCGACGAUCAACAAAAGUGCCUCAUCAUAAAAAUACAGUUGGUUUUCCGGGUGCCAUAUUGUUAAAAUCCGAUAACUUACUUACAUUGAAUAAACGAAUGCGUUUUAUUGGUAACAGAUAUCAUUACAUCAACAGAGGAUUGAGCAUCA
B2: chr5:171862525:171862626:-|3pUTR|ENSG00000072803|msi1|FALSE|unique (ssRNA)
RNA: GGGAGUUCUACAGUCCGACGAUCGACAGUGCAUGGAAAGGACGUUGGCAUCCAAUUGGCACUCCUUCUCCCUUAUUCAAUAUUAGGUUUGAUUUGCCCUUCGCCAUUGUUUCCAAAGAUCAAGGAAUGUCAAUAACAUUUUAACAACAGAGGAUUGAGCAUCA
B3: chr7:56101660:56101848:-|3pUTR|ENSG00000106153|msi1|FALSE|unique (ssRNA)
RNA: GGGAGUUCUACAGUCCGACGAUCUGGAGAGAUGGAAAAUCAGCUCUCAUAACUAAGUUAAUUUAGUAUAAAAAUAGAAUUGAUAGUGAGGGUAUAAAGUGUAACCAUCAGUUAAACCUCUCCUGUCAUUCCUGGCUUCCUUGCCAACAGAGGAUUGAGCAUCA
B4: chr7:101137467:101137738:+|3pUTR|ENSG00000106366|msi1|FALSE|unique (ssRNA)
RNA: GGGAGUUCUACAGUCCGACGAUCGUUAAAAGAUGGUAAACCAGAUCUGUCUCCAAGACCUUGGCCUCUCCUUGGAGGACCUUUAGGUCAAACUCCCUAGUCUCCACCUGAGACCCUGGGAGAGAAGUUUGAAGCACAACUCCCCAACAGAGGAUUGAGCAUCA
B5: chr14:74942539:74942640:-|3pUTR|ENSG00000119630|msi1|total|mutant (ssRNA)
RNA: GGGAGUUCUACAGUCCGACGAUCGUGUAUUUAUUACCGUCACACUCUUCAGUGACUCCUGCUGGUACCUGCCCUCUAUUUAUCCGCCAACUGUUUCCCUGCUGAAUGCCUCGCUCCCUUCAAGACGAGGGGCAGGGAAGGACACAACAGAGGAUUGAGCAUCA
B6: chr1:151048051:151048152:+|CDS|ENSG00000143443|unk|FALSE|unique (ssRNA)
RNA: GGGAGUUCUACAGUCCGACGAUCGACCGCCUGGCUGGACCAGCGGCUGCCGAGCUCUUGGCCGCCACGGUGUCCACCGGCUUUAGCCGGUCGUCCGCCAUUAACGAGGAGGAUGGGUCUUCAGAAGAGGGGGUUGUGAUUAAUCAACAGAGGAUUGAGCAUCA
B7: chrX:65741840:65741941:+|3pUTR|ENSG00000147065|msi1|total|mutant (ssRNA)
RNA: GGGAGUUCUACAGUCCGACGAUCAAAUUGUUUUUGGAGGGGUUUAUGCUCAAUCCAUGUUCUAUUUCAGUGCCAAUAAAAUUCCGGAAGACUUCACAGUGACUCAAUCGUUCUUUGUGGUAUGAGUGGGCCGCUGUAAGAUAUCAACAGAGGAUUGAGCAUCA
B8: chr12:106067485:106067586:-|CDS|ENSG00000074590|msi1|FALSE|unique (ssRNA)
RNA: GGGAGUUCUACAGUCCGACGAUCCCUGAAGAAGCGAAGCAACAGCGAGCAUCGCUCUCACAGCACUGGCUUCAUUGAAGGUGUAGUUGGUCCUGCCUUACCCUCUACUUUCAAGAUGGAGCAGGACUUGUGCAGGACUGGCGUCAACAGAGGAUUGAGCAUCA
B9: chr4:185586528:185586629:-|3pUTR|ENSG00000154556|msi1|total|mutant (ssRNA)
RNA: GGGAGUUCUACAGUCCGACGAUCAUCCAUAUGAUAUGUUGUACAUUUUAUGGAAAUGUAACCGAAUCUCACACAUUAUUUUACCGAAACCGAGUACAGAAGCAUCACAAGUAUUAAAGUUGGUUUCCGCAAGGAUCCGGAUUACAACAGAGGAUUGAGCAUCA
B10: chrX:131089436:131089558:+|3pUTR|ENSG00000147256|unk|total|mutant (ssRNA)
RNA: GGGAGUUCUACAGUCCGACGAUCGGGAAACCUCAAGUGCCGGUCUAAUCCGUGUUUCUGGGAUCCAAAGUCCGAGGAAAAUUCCGAUUUUAUUGCCUGGAUCUGCUUUAAAGACAAUUGGUGUUUACACCCUCUUGUCAGCAACAACAGAGGAUUGAGCAUCA
B11: chr4:185586528:185586629:-|3pUTR|ENSG00000154556|msi1|FALSE|unique (ssRNA)
RNA: B9 RNA with C61U, C62A, C83U, C84A, C89U, C90A, C126U, C127A, C136U, C137A
B12: chr20:53567570:53567671:-|3pUTR|ENSG00000171940|unk|FALSE|unique (ssRNA)
RNA: GGGAGUUCUACAGUCCGACGAUCUCACAAGCUGAGCCAUAUGUACAUAAUCUAGAUUUUGUUUUCAUAGUUUUGCACUUUUAUAGCCUAUUUUUGAAGAUUAACACAUUUGCAAGAUGAUUGACUCAAUCUUUGCCUAAUCCACAACAGAGGAUUGAGCAUCA
B13: chr4:168926953:168927063:+|3pUTR|ENSG00000129116|msi1_unk|total|mutant (ssRNA)
RNA: GGGAGUUCUACAGUCCGACGAUCCAAAAGAGUUUUCUAACAAGGUUAAUACCUCCGUUCUUAACAUUUUUUUUCUUUAUGUGCCGUGUUUUCAUGCUACCUUGGCCGGAAACUUAUUUACAAACCAUAUUAAAAGGCUAAUUUCAACAGAGGAUUGAGCAUCA
B14: chr12:98549714:98549829:+|3pUTR|ENSG00000120802|unk|total|mutant (ssRNA)
RNA: GGGAGUUCUACAGUCCGACGAUCGAAGAUGUAUAUUCCGACCAGCACACAAUUUUGAUUUCAAUCCGCCUUAUUCUAAUAUUCCGCUUUCCGAUCUUUCAUACACAUUUUCACGUACUUUGCAAUUGAGACCAGAAAGACUUGCAACAGAGGAUUGAGCAUCA
B15: chr12:7729382:7729740:-|three_prime_utr|ENSG00000198178|control|control|control (ssRNA)
RNA: GGGAGUUCUACAGUCCGACGAUCAUCUACAUAUAAAUGAAAUAUUCUCCCUGGAAAUGUGUUUGGGUUGGCAUCCACCGUUGUAGAAAGCUAAAUUGAUUUUUUAAUUUAUGUGUAAGUUUUGUACAAGGAAUGCCCCUAAAACAACAGAGGAUUGAGCAUCA
B16: chr12:98549714:98549829:+|3pUTR|ENSG00000120802|unk|FALSE|unique (ssRNA)
RNA: B14 RNA with C37U, C38A, C65U, C66A, C83U, C84A, C90U, C91A
B17: ENSG00000136451:be:win_1601|3pUTR|ENSG00000136451|bound_else_gene|NA|bound_elsewhere_windowed (ssRNA)
RNA: GGGAGUUCUACAGUCCGACGAUCAAUAUUUACCAGCAACUUAACUUUUAGUUGAUUAAAGCAAAAAGUAAACCAUGAAAUUGGGAGAUUUUAUUACAUUAGUUAAUAAGAGUGUGGUAGCAUUUUUCUCCAAUUUGGCUGGGACAACAGAGGAUUGAGCAUCA
B18: chrX:131089436:131089558:+|3pUTR|ENSG00000147256|unk|FALSE|unique (ssRNA)
RNA: B10 RNA with C39U, C40A, C49U, C50A, C71U, C72A, C83U, C84A
B19: chr7:2728618:2728646:-|3pUTR|ENSG00000146535|msi1_unk|FALSE|overlapping (ssRNA)
RNA: GGGAGUUCUACAGUCCGACGAUCUUUAAUUUCACUGUUAAUCCUUAUUGUCUUUUUUAUUAAGAUGUUGGAAAAGCAGGAGGUAGUUGUGCCUCAAUUAUUGCAAAAAUGUAACAAUAAAGUUCCUCAAAAUAAGAUCUGUUCCAACAGAGGAUUGAGCAUCA
B20: chr4:168926953:168927063:+|3pUTR|ENSG00000129116|msi1_unk|FALSE|overlapping (ssRNA)
RNA: B13 RNA with C54U, C55A, C83U, C84A, C105U, C106A

These binders were tested against MSI1 full-length (mouse, UniProt Q61474 1-362) (assay: nsRBNS (natural sequence RNA bind-n-seq); RBNS binding buffer (assumed for nsRBNS): 25 mM Tris pH 7.5, 150 mM KCl, 3 mM MgCl2, 0.01% Triton X-100, 500 ug/ml BSA, 20 U/ml SUPERase-In, 4 C; UNK is unkempt and MSI1 is Musashi-1; names of the RNAs are library labels; protein concentration not given here; high values mean tight binding).
Chain of MSI1 full-length (Q61474 whole entry): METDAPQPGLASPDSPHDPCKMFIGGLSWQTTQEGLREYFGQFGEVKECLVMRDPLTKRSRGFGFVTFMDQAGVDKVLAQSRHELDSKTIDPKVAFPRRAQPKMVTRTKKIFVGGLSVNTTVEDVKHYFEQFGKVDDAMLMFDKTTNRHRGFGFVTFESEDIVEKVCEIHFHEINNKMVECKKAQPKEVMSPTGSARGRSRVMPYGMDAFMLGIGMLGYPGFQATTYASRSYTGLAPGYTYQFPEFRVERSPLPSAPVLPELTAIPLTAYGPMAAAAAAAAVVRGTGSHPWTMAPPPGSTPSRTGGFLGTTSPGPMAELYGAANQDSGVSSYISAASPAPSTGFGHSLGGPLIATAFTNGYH
Binder B1 has a binding signal of 0.389 enrichment R.
B2 showed a binding signal of 0.699 enrichment R.
With B3 the binding signal was 5.86 enrichment R.
For B4, the binding signal was 0.316 enrichment R.
Work on B5 yielded a binding signal of 0.338 enrichment R.
For B6, the binding signal was 0.497 enrichment R.
B7 gave a binding signal of 0.205 enrichment R.
In the case of B8, the binding signal is reported as 0.282 enrichment R.
B9 gave a binding signal of 0.725 enrichment R.
B10 showed a binding signal of 0.224 enrichment R.
Binder B11 has a binding signal of 34.5 enrichment R.
In the case of B12, the binding signal is reported as 4.98 enrichment R.
B13 was tested, and the binding signal was 0.747 enrichment R.
B14 was tested, and the binding signal was 0.832 enrichment R.
B15 showed a binding signal of 0.681 enrichment R.
B16 was tested, and the binding signal was 23.7 enrichment R.
For B17, the binding signal was 1.37 enrichment R.
With B18 the binding signal was 20.8 enrichment R.
B19 gave a binding signal of 0.334 enrichment R.
B20 showed a binding signal of 20 enrichment R.
